Results from the supplement of paper PMC7057948, “A genome-wide approach for identification and characterisation of metabolite-inducible systems” (Nature Communications, 2020).

Tests used:
Experiment in all cases: relative induction of RFP reporter vs primary effector (background-corrected); higher = stronger activation of the biosensor
Details in all cases: inducer concentration 5 mM; 6 h; Cupriavidus necator H16; minimal medium + 0.4% gluconate
[1] = test system: AcoR/P_H16_RS19445 acetoin biosensor (pEH052)
Method: (§1)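 C. necator H16 strains, each carrying one of 21 transcription factor/inducible promoter–mRFP biosensor plasmids, were grown in minimal medium in 96-well plates (robotic platform). Each was exposed to 46 structurally or metabolically related compounds at 5 mM at 30 °C. OD-normalised RFP fluorescence was read 6 h later and expressed as relative induction (%) = 100 × (FL compound − FL uninduced)/(FL primary inducer − FL uninduced); mean of n=4.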

[2] = test system: AraC/P_araBAD L-arabinose biosensor (pEH176)
Method: as §1

[3] = test system: BadR/P_H16_RS27200 cyclohexanecarboxylate biosensor (pEH159)
Method: as §1

[4] = test system: BenM/P_H16_RS09790 benzoate biosensor (pEH148)
Method: as §1

[5] = test system: FdsR/P_H16_RS03165 formate biosensor (pEH134)
Method: as §1

[6] = test system: GabR/P_H16_RS23655 GABA biosensor (pEH256)
Method: as §1

[7] = test system: HpdR/P_H16_RS18295 3-hydroxypropanoate biosensor (pEH010)
Method: as §1

[8] = test system: KynR/P_H16_RS14030 L-kynurenine biosensor (pEH136)
Method: as §1

[9] = test system: NahR/P_H16_RS08125 salicylate biosensor (pEH042)
Method: as §1

[10] = test system: OapR/P_H16_RS01330 beta-alanine biosensor (pEH147)
Method: as §1

[11] = test system: PcaQ/P_H16_RS30145 3,4-dihydroxybenzoate biosensor (pEH161)
Method: as §1

[12] = test system: PhgR/P_H16_RS05530 phenylglyoxylate biosensor (pEH155)
Method: as §1

[13] = test system: PhhR/P_H16_RS18365 L-phenylalanine biosensor (pEH137)
Method: as §1

[14] = test system: SauR/P_H16_RS13695 sulfonatoacetate biosensor (pEH157)
Method: as §1

[15] = test system: TtdR/P_H16_RS10665 tartrate biosensor (pEH083)
Method: as §1

[16] = test system: XdhR/P_H16_RS05055 xanthine biosensor (pEH154)
Method: as §1

[17] = test system: heterologous inducible system pEH002 (rhamnose/acrylate/cumate/itaconate set)
Method: as §1

[18] = test system: heterologous inducible system pEH020 (rhamnose/acrylate/cumate/itaconate set)
Method: as §1

[19] = test system: heterologous inducible system pEH040 (rhamnose/acrylate/cumate/itaconate set)
Method: as §1

[20] = test system: heterologous inducible system pEH086 (rhamnose/acrylate/cumate/itaconate set)
Method: as §1
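Note: RFP excited at 585 nm with emission read at 620 nm, culture medium blanks subtracted from fluorescence and absorbance prior to normalisation.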

Structure (SMILES)	relative induction of RFP reporter [1]	relative induction of RFP reporter [2]	relative induction of RFP reporter [3]	relative induction of RFP reporter [4]	relative induction of RFP reporter [5]	relative induction of RFP reporter [6]	relative induction of RFP reporter [7]	relative induction of RFP reporter [8]	relative induction of RFP reporter [9]	relative induction of RFP reporter [10]	relative induction of RFP reporter [11]	relative induction of RFP reporter [12]	relative induction of RFP reporter [13]	relative induction of RFP reporter [14]	relative induction of RFP reporter [15]	relative induction of RFP reporter [16]	relative induction of RFP reporter [17]	relative induction of RFP reporter [18]	relative induction of RFP reporter [19]	relative induction of RFP reporter [20]
NCC(N)C(=O)O (stereo not given) [2,3-diaminopropanoate]	0.396%	0.013%	-0.224%	0.0534%	-1.38%	-1.16%	0.349%	-0.43%	0.0162%	0.656%	-0.0605%	-0.221%	0.0532%	-0.0132%	-0.586%	-0.1%	0.0204%	-0.419%	2.94%	0.484%
Cn1cnc2c1c(=O)[nH]c(=O)n2C [theobromine]	0.603%	0.0327%	–	0.0104%	3.33%	-2.07%	0.0941%	1.51%	0.0192%	0.977%	-0.0479%	0.316%	1.05%	-0.00533%	0.646%	0.45%	0.0324%	-0.957%	0.453%	0.597%
Oc1ccc(O)cc1 [hydroquinone]	4.27%	0.188%	4.02%	0.0575%	11.3%	8.11%	1.65%	1.53%	0.108%	0.00669%	0.229%	1.56%	2.24%	0.207%	1.2%	0.708%	0.0465%	-0.0999%	2.73%	0.735%
C[C@H](N)C(=O)O [L-alanine]	-2.72%	-0.0291%	–	-0.053%	-2.12%	-2.55%	-0.329%	-0.519%	0.00167%	-0.209%	-0.263%	-0.259%	-0.741%	-0.0427%	-0.256%	-0.737%	-0.00357%	-1.6%	-1.7%	-0.23%
NC(C(=O)O)c1ccccc1 (racemic) [D,L-2-phenylglycine]	2.41%	-0.0373%	–	0.0272%	5.96%	-1.88%	0.893%	-0.416%	0.0395%	0.858%	0.145%	1.69%	-0.209%	-0.00851%	0.176%	0.377%	0.012%	3.29%	0.705%	0.876%
C[C@@H](O)C(=O)O [D-lactate]	-2.25%	-0.0311%	–	-0.0413%	-1.67%	-2.02%	-0.134%	0.0968%	-0.00031%	-0.533%	-0.113%	-0.587%	-0.462%	0.0141%	0.347%	-0.947%	0.0109%	-0.802%	-1.93%	0.366%
Cn1c(=O)c2c(ncn2C)n(C)c1=O [caffeine]	3.23%	0.0778%	–	0.0418%	5.81%	-0.00438%	0.0271%	1.64%	0.0392%	0.545%	0.0177%	-0.541%	1.57%	0.0139%	0.808%	0.33%	0.0111%	-0.176%	1.6%	0.797%
